Results on twelve compounds are retold here after PubChem BioAssay (EPA / NIEHS).

Holding throughout (details): mRNA level, 48 h; actives raise or lower the signal
Read-out in assay [1]: CYP2C9 (gene 1559)
The assay is described as follows: LTEA_HepaRG_CYP2C9: Life Technologies and Expression Analysis (LTEA) Assay for CYP2C9 using HepaRG (AID 2283484). The procedure, abridged: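 Differentiated human HepaRG cells were exposed 48 h in serum-free induction medium to eight half-log concentrations up to 100 uM in 0.5% DMSO. CYP2C9 mRNA was measured by qRT-PCR, normalized to ACTB, GAPDH and POLR2A, and fitted bidirectionally against DMSO.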

Read-out in assay [2]: CYP2E1 (gene 1571)
The assay is described as follows: LTEA_HepaRG_CYP2E1: Life Technologies and Expression Analysis (LTEA) Assay for CYP2E1 using HepaRG (AID 2283485). In a few lines: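 Differentiated HepaRG cells were treated in duplicate for 48 h with chemicals in 0.5% DMSO, from 100 uM downward in half-log dilutions. RNA was then analysed by qRT-PCR for CYP2E1 induction or loss.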

Read-out in assay [3]: CYP4A11 (gene 1579)
The assay is described as follows: LTEA_HepaRG_CYP4A11: Life Technologies and Expression Analysis (LTEA) Assay for CYP4A11 using HepaRG (AID 2283486). The procedure, abridged:
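Differentiated HepaRG cells, 48 h after plating, exposed in duplicate for 48 h to 8 half-log concentrations up to 100 uM in 0.5% DMSO in serum-free induction medium. CYP4A11 mRNA measured by TaqMan qRT-PCR, normalized to ACTB, GAPDH and POLR2A.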

Read-out in assay [4]: Cytochrome P450 3A4 (Homo sapiens) (UniProt P08684)
Briefly: LTEA_HepaRG_CYP3A4: Life Technologies and Expression Analysis (LTEA) Assay for CYP3A4 using HepaRG (AID 2283487). The procedure, abridged: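 In a human hepatic line (HepaRG), duplicate wells were treated 48 h with up to 100 uM chemical in half-log dilutions. Endpoint: CYP3A4 mRNA induction or loss relative to 0.5% DMSO vehicle, by qRT-PCR.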

Read-out in assay [5]: DNA damage-inducible transcript 3 (DDIT3), DDIT3 (gene 1649)
Briefly: LTEA_HepaRG_DDIT3: Life Technologies and Expression Analysis (LTEA) Assay for DNA damage-inducible transcript 3 (DDIT3) using HepaRG (AID 2283488). The procedure, abridged:
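Changes in DDIT3 transcript, in either direction relative to 0.5% DMSO vehicle, were quantified by TaqMan qRT-PCR after 48 h chemical exposure of HepaRG cells at 8 concentrations, maximum 100 uM.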

Read-out in assay [6]: Pro-epidermal growth factor (Homo sapiens) (UniProt P01133)
The assay is described as follows: LTEA_HepaRG_EGF: Life Technologies and Expression Analysis (LTEA) Assay for Epidermal growth factor (EGF) using HepaRG (AID 2283489). The procedure, abridged: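 HepaRG cells (~100,000/well, 48 h pre-culture) exposed in duplicate for 48 h in serum-free induction medium to 8 half-log concentrations up to 100 uM in 0.5% DMSO. EGF mRNA by qRT-PCR, normalized to ACTB/GAPDH/POLR2A; bidirectional fit versus DMSO.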

Read-out in assay [7]: Early growth response protein 1 (EGR1) transcription factor, EGR1 (gene 1958)
The assay is described as follows: LTEA_HepaRG_EGR1: Life Technologies and Expression Analysis (LTEA) Assay for Early growth response protein 1 (EGR1) transcription factor using HepaRG (AID 2283490). The procedure, abridged: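 Differentiated human HepaRG cells in serum-free induction medium were exposed in duplicate for 48 h to eight concentrations (top 100 uM, half-log steps) in 0.5% DMSO. EGR1 mRNA was quantified by qRT-PCR, normalized to ACTB, GAPDH and POLR2A, and fitted bidirectionally versus DMSO.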

Read-out in assay [8]: Ezrin (EZR), EZR (gene 7430)
Briefly: LTEA_HepaRG_EZR: Life Technologies and Expression Analysis (LTEA) Assay for Ezrin (EZR) using HepaRG (AID 2283491). In a few lines: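 Gain or loss of EZR mRNA is scored relative to 0.5% DMSO in human HepaRG cultures treated 48 h with test chemicals in duplicate, eight half-log concentrations from 100 uM.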

Read-out in assay [9]: Cytochrome P450 3A7 (Homo sapiens) (UniProt P24462)
Briefly: LTEA_HepaRG_CYP3A7: Life Technologies and Expression Analysis (LTEA) Assay for CYP3A7 using HepaRG (AID 2283492). The procedure, abridged:
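Differentiated HepaRG cells in serum-free induction medium exposed 48 h in duplicate to 8-point half-log series from 100 uM top in 0.5% DMSO. CYP3A7 mRNA by qRT-PCR, normalized to ACTB/GAPDH/POLR2A, bidirectional fit versus DMSO.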

Read-out in assay [10]: CYP3A5 (gene 1577)
Briefly: LTEA_HepaRG_CYP3A5: Life Technologies and Expression Analysis (LTEA) Assay for CYP3A5 using HepaRG (AID 2283493). In a few lines: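 mRNA induction or loss of CYP3A5 assessed in HepaRG after 48 h dosing, 100 uM top concentration, duplicate wells; TaqMan qRT-PCR with ACTB, GAPDH, POLR2A normalization; 0.5% DMSO as negative control.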

Molecules are shown by their SMILES. Values joined by “and” are separate entries in the source; they are usually repeats but may differ in a detail not shown here. Equal values may be shown once. Some compounds were tested as several samples or in several runs, with calls that do not always agree. Active and inactive are the calls of the source. The calls were made as follows: active = hit-call score of the fitted dose curve at least 0.9, where 1 is the maximum; inactive = score below 0.9.

Sequence of Cytochrome P450 3A4 (Homo sapiens) (P08684 whole entry, looked up): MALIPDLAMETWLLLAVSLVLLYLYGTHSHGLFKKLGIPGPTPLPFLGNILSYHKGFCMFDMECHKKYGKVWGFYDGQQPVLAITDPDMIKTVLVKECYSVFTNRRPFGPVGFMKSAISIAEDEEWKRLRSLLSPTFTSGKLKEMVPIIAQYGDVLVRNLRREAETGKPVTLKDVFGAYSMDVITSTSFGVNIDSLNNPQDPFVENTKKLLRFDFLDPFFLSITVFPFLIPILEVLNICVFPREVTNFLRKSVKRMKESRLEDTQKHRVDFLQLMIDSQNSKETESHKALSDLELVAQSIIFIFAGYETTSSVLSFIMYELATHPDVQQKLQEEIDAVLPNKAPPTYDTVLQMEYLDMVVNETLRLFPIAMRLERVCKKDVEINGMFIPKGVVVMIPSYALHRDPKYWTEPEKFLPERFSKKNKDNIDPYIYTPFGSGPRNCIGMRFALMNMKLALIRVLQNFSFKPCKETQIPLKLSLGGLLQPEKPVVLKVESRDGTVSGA
Sequence of Cytochrome P450 3A7 (Homo sapiens) (P24462 whole entry, looked up): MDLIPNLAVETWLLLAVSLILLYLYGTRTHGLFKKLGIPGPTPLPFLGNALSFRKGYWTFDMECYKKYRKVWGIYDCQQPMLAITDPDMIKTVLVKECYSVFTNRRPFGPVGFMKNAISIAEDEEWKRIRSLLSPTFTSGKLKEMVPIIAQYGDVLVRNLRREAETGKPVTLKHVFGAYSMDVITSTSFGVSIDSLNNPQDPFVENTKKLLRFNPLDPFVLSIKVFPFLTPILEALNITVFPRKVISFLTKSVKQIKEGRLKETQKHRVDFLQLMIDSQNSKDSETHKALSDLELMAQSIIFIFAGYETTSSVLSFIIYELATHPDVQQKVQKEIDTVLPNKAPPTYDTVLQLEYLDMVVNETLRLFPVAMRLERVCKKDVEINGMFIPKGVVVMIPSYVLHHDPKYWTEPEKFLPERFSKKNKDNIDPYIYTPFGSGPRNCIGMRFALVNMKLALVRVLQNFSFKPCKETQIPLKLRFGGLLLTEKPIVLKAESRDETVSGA

Turning to `CCOC(=O)NCCOc1ccc(Oc2ccccc2)cc1`, the AC50 is 80 µM (active) in [1]; 83.8 µM (active) in assay [2]; 84.1 µM (active) in assay [3]; 87.8 µM (active) in assay [4]; 89 µM (active) in [5]; 84.8 µM (active) in [10]. The outcome in [6], in assay [7], in assay [8] and in [9] was inactive.

As to `CCCN(CCC)c1c([N+](=O)[O-])cc(C(F)(F)F)c(N)c1[N+](=O)[O-]`, the result in [1], in assay [5], in assay [7], in assay [8], in assay [9] and in assay [10] was inactive. Moreover, the AC50 in [2] was 16.2 µM (active); in assay [3], 28.9 µM (active); in assay [4] it was 7.3 µM (active); in [6], 21.2 µM (active).

Regarding `N#CSCSc1nc2ccccc2s1`, the AC50 in [1] is 75.3 µM (active); in [2] it was 81.2 µM (active); in assay [3], 94.4 µM (active); in assay [9] it was 64.3 µM (active). Further, the call in assay [4], in [5], in assay [6], in [7], in assay [8] and in assay [10] was inactive.

For the compound `CCOC(=O)C(C)Oc1ccc(Oc2nc3ccc(Cl)cc3o2)cc1` (stereo unspecified), the AC50 was 19.6 µM (active) in assay [1] and 35.6 µM (active) in assay [2]. Besides, the compound was called inactive in assay [3], in [4], in assay [5], in [6], in assay [7] and in assay [8]. Besides, the compound was called inactive in assay [9] and in assay [10].

As to `Cc1nn(C)c(Oc2ccccc2)c1C=NOCc1ccc(C(=O)OC(C)(C)C)cc1`, the AC50 in assay [1] was 20.1 µM (active); in assay [2], 2.75 µM (active); in [3], 2.99 µM (active); in assay [4] it was 1.84 µM (active); in [5] it was 3.27 µM (active); in assay [7], 1.22 µM (active). Also, the AC50 was 3.29 µM (active) in assay [8], 1.37 µM (active) in assay [9] and 9.26 µM (active) in [10]. Moreover, in [6], the compound was classed as inactive.

With `CCCCC(CC)CN1C(=O)C2C3C=CC(C3)C2C1=O` (stereo unspecified), the AC50 in assay [1] was 82.6 µM (active); in assay [2] it was 43 µM (active); in assay [3], 36.1 µM (active); in assay [4], 91 µM (active); in [5], 72.7 µM (active); in assay [9] it was 85.7 µM (active). Besides, the call in assay [6], in assay [7], in [8] and in assay [10] was inactive.

For the compound `CCC(C)OC(=O)N1CCCCC1CCO` (stereo unspecified), the AC50 in [1] is 4.74 µM (active); in assay [4] it was 50 µM (active). In addition, the outcome in assay [2], in assay [3], in assay [5], in [6], in assay [7] and in assay [8] was inactive. The call in assay [9] and in assay [10] was inactive.

Take `O=C(O)C1(C(=O)Nc2ccc(Cl)cc2Cl)CC1`: the AC50 in [1] was 71.9 µM (active); in assay [2], 63.5 µM (active); in assay [3], 84.8 µM (active); in assay [4], 75.4 µM (active); in [6] it was 31.6 µM (active); in assay [7], 50 µM (active). The AC50 in assay [9] is 91 µM (active). In addition, the compound was called inactive in assay [5], in assay [8] and in assay [10].

In the case of `COC(=O)c1ccc(I)cc1S(=O)(=O)NC(=O)Nc1nc(C)nc(OC)n1`, the call in assay [1], in [2], in [3], in assay [5], in [6] and in assay [7] was inactive. Besides, the compound was classed as inactive in assay [8], in assay [9] and in [10]. Also, the AC50 in assay [4] is 29.3 µM (active).

With `CC1(C)C(C=C(Cl)Cl)C1C(=O)OCc1cccc(Oc2ccccc2)c1` (stereo unspecified), the compound was called inactive in assay [1], in [3], in assay [5], in [6], in [7] and in assay [8]. The call in assay [10] was inactive. For the same compound, the AC50 in assay [2] was 26.2 µM (active); in assay [4], 22.6 µM (active); in assay [9] it was 18.3 µM (active).

`S=C(S)NCCNC(=S)S.[Mn+2].[S-]C([S-])=NCCN=C([S-])[S-].[Zn+2]`: the AC50 in assay [1] is 823 nM (active) and 816 nM (active) and 891 nM (active); in [2] it was 1.21 µM (active) and 1.4 µM (active) and 1.62 µM (active); in assay [3], 1.38 µM (active) and 1.51 µM (active) and 1.36 µM (active); in assay [4] it was 827 nM (active) and 1.11 µM (active) and 1.02 µM (active); in assay [5] it was 3.87 µM (active) and 1.87 µM (active) and 1.64 µM (active); in assay [6], 2.3 µM (active) and 673 nM (active). For the same compound, the AC50 was 3.58 µM (active) and 2.44 µM (active) and 4.53 µM (active) in [7]; 947 nM (active) and 1.22 µM (active) and 1.41 µM (active) in assay [9]; 1.94 µM (active) and 1.32 µM (active) and 700 nM (active) in [10]. Also, the compound was classed as inactive in assay [6] and in assay [8].

Turning to `Oc1ccc(C(c2ccc(O)cc2)C(Cl)(Cl)Cl)cc1`, the AC50 in assay [1] was 93.1 µM (active); in [2], 93.8 µM (active); in assay [3] it was 93.2 µM (active); in assay [4], 78.7 µM (active); in [5], 80.3 µM (active); in [7], 77.7 µM (active). The AC50 in assay [8] was 80.9 µM (active); in assay [9], 79.8 µM (active); in [10], 70.7 µM (active). Further, in [6], the result was inactive.
